# Experimental data as given in PubChem BioAssay (NCI).
# This is part of a sample that, as a whole, favours compounds with a hit. Of some 83,000 tested, about 20% had one in any assay.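 Plates (96-well) were seeded with cells, treated with compound at one concentration, and incubated for 48 hours before percent growth was determined.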 Unmarked numbers belong to inactive results. The source made the active and inactive calls. How the source made its calls: active means growth percent below 10; inactive means the rest.
# How the values were obtained:
# Test in all cases: NCI-60 one-dose screen, 48 h (100 = growth as untreated, 0 = no growth, -100 = all killed)
# Conditions in all cases: 10 µM unless noted
# T-47D breast = test system: T-47D breast
# BT-549 breast = test system: BT-549 breast
# MDA-MB-435 melanoma = test system: MDA-MB-435 melanoma
# SW-620 colon = test system: SW-620 colon
# MCF7 breast = test system: MCF7 breast
# HCT-116 colon = test system: HCT-116 colon
# HCC-2998 colon = test system: HCC-2998 colon
# KM12 colon = test system: KM12 colon
SMILES,growth (T-47D breast),growth (BT-549 breast),growth (MDA-MB-435 melanoma),growth (SW-620 colon),growth (MCF7 breast),growth (HCT-116 colon),growth (HCC-2998 colon),growth (KM12 colon)
O=C1C(Cl)=C(Nc2ccccc2)C(=O)C(Cl)=C1Nc1ccccc1,98.4%,112%,104%,107%,105%,112%,116%,116%
CC(NCCC(c1ccccc1)c1ccccc1)c1ccccc1 (stereo unspecified),109%,83.1%,27%,36.7%,74.8%,42.8%,-31.1% (active),41.5%
COc1cc(NS(=O)(=O)c2ccc(N)cc2)ncn1,103%,107%,99.8%,108%,94.7%,103%,109%,104%
CCCC(=O)Oc1ccc(/C(=C(\C)c2ccc(Cl)cc2)c2ccc(OCCN(CC)CC)cc2)cc1,-33.1% (active),22.7%,-85.9% (active),-80.2% (active),-78.4% (active),-86.7% (active),-65.4% (active),-44.4% (active)
CCOC(=O)c1noc2c1CCc1c-2cn(Cc2ccc(OC)cc2)c1-c1cc(OC)c(OC)c(OC)c1,40.9%,19.6%,-28.1% (active),22.9%,18%,8.2% (active),39.6%,21.3%
COc1ccc2c(c1)/C(=C/c1c(-c3cc(OC)c(OC)c(OC)c3Br)nc3sccn13)C(=O)N2,90.1%,86.2%,93.2%,94.4%,85%,87.7%,134%,94.6%
COc1cc2c(/C=C3/C(=O)Nc4ccc(O)cc43)c(Cl)n(Cc3cc(OC)c(OC)c(OC)c3)c2cc1C,23.5%,-7.31% (active),2.91% (active),19.3%,3.36% (active),18.1%,85.5%,16.3%
CCc1c(C)c2cc3c(c(C)c2oc1=O)OCC(=O)N3,58.6%,74.7%,74.5%,90.3%,82.1%,52.7%,90%,84.3%
COc1cc2c(cc1OCCCCC(=O)Nc1ccc(-c3nc4ccccc4s3)cc1)N=C[C@@H]1CCCN1C2=O,14.7%,-76.4% (active),-70.8% (active),-16.9% (active),1.14% (active),5.56% (active),-62% (active),-58.7% (active)
O=C(N/N=C1\SCC(=O)N1c1ccccc1)c1cc(-c2cc3ccccc3o2)nn1-c1ccccc1,101%,101%,102%,104%,99.9%,96.5%,176%,119%
O=S(=O)(CCN1CCOCC1)Nc1cncc(-c2ccc3ncnc(Nc4ccc(F)c(Cl)c4)c3c2)c1,-17.9% (active),49.7%,87.2%,90.2%,47.3%,56.1%,74.4%,95.9%
CCOC(=O)c1[nH]c(-c2ccc(Cl)cc2)cc1-c1cccnc1,5.56% (active),29.4%,-38% (active),25.4%,22.2%,9.8% (active),29.9%,19.8%
O=C(CSc1nnc(-c2ccccc2)o1)Nc1ccc(C(=O)/C=C/c2ccccc2)cc1,79.4%,74.5%,55.5%,39.4%,7.77% (active),-2.15% (active),46.5%,30.2%
Cc1ccccc1C[P+](c1ccccc1)(c1ccccc1)c1ccccc1,26%,29.6%,14.6%,22.8%,10.8%,15.7%,12.2%,14.5%
O=C(NCCNc1nccc(-c2c(-c3cccc(O)c3)nc3sccn23)n1)Nc1cccc(C(F)(F)F)c1,63.8%,41.1%,-3.01% (active),30.3%,55.6%,56.8%,23%,14%
C/C(=N\N=C1/SCC(=O)N1c1ccccc1)c1ccco1,114%,127%,88.6%,109%,53.7%,92.7%,109%,103%

SMILES,growth (T-47D breast),growth (BT-549 breast),growth (MDA-MB-435 melanoma),growth (SW-620 colon),growth (MCF7 breast),growth (HCT-116 colon),growth (HCC-2998 colon),growth (KM12 colon)
O=C(Nc1ccc(-n2cc(-c3ccncc3)c(-c3ccc(O)c(Cl)c3)n2)cc1)c1cc(C(F)(F)F)cc(C(F)(F)F)c1,60.7%,53.3%,45.9%,76.2%,58%,40.3%,83.6%,42.3%
CC(C)CNCC(=O)Nc1ccc(Cc2ccc(NC(=O)CNCC(C)C)cc2)cc1,68%,51.7%,88.5%,77.5%,43.8%,36.4%,36.6%,67.7%
Cc1nccc2c3ccc(OCc4cn(Cc5ccc(Br)cc5)nn4)cc3n(CCCc3ccccc3)c12,93.3%,88.2%,96.7%,97.8%,75.2%,63.6%,84.7%,92.6%
CCCC(=O)Oc1ccc(/C(=C(\C)c2ccc(OC)cc2)c2ccc(OCCN3CCCCC3)cc2)cc1,32.7%,82.2%,84.2%,87.5%,28.3%,55.7%,91%,75.6%
COc1ccc(Cl)cc1NC(=O)c1cc2c([nH]1)-c1nc(N)sc1CCC2,88.2%,102%,103%,107%,98.9%,110%,109%,97.3%
CN(C)c1ncc(C#Cc2c(F)cccc2F)c2ccccc12,36%,95.7%,105%,97.7%,28.5%,80.1%,97.6%,98%
O=C1OC(N(Cc2ccc(Cl)cc2)c2ccccc2)c2ccccc21 (stereo unspecified),89.2%,103%,109%,101%,94.9%,97%,102%,98.2%
COc1cccc(-c2nc3sccn3c2-c2ccnc(NCCNC(=O)c3ccccc3)n2)c1,61.9%,85.1%,55.2%,114%,81.7%,81.8%,114%,87.8%
S=c1[nH]nc(Cn2c3ccccc3c3ccncc32)o1,96%,105%,102%,104%,109%,102%,106%,102%
O=C(NCCNc1nccc(-c2c(-c3cccc(O)c3)nc3sccn23)n1)c1ccccc1,58.6%,61.4%,24%,78.2%,38.1%,42.5%,97.8%,75.9%
C#CC(=O)/C=C/CCCCCCC#CC(=O)CCC(=O)C#CCCCCCC/C=C/C(=O)C#C,24.8%,-15.3% (active),-33.6% (active),8.47% (active),21.6%,-7.8% (active),63.9%,49.2%
O=C(O)c1ccc(-n2cc(/C=N/Nc3ccc(F)cc3)c(-c3cccc(C(F)(F)F)c3)n2)cc1,73.2%,95.4%,57.8%,63.3%,46.4%,66.3%,55.2%,52.8%
Cc1c(Cl)ccc2c(C(=O)Cl)cc(-c3ccccc3)nc12,90.9%,94.8%,98.3%,97.5%,87.6%,102%,109%,102%
S=c1ssnc1-c1ccccn1,27.1%,49.5%,36%,5.79% (active),27.4%,6.31% (active),50.8%,32.8%
O=C(Nc1ccc(-n2ccc3c(NC(=O)c4ccccc4)ncnc32)cc1)Nc1cccc(Cl)c1Cl,42.8%,49.2%,-4.29% (active),11.5%,2.07% (active),-25.4% (active),64.6%,20.7%
Cn1cnc([N+](=O)[O-])c1N1c2ccncc2Sc2ccncc21,86%,113%,110%,95.1%,101%,95.7%,114%,103%
